Measured values reported in publication PMC5540273 (PLoS ONE, 2017).

Tested on: T1, TRKC
T1 construct: gene NTRK3
Conditions: concentration: 1 μM, replicates: in singlicate; n = 1
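Further: KINOMEscan kinase panel screen.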

Structure (SMILES) | %Inh
CS(=O)(=O)c1ccc(-c2c(-c3ncn[nH]3)sc(N3CCOCC3)c2C#N)cc1 | 0%
CCn1c(-c2cccnc2O)nc2cnccc21 [SB-736715] | 0%
Cc1cc(-c2ccc3c(c2)CC[C@@H](N[C@@H](C)c2ccccc2)C3)cnc1N.Cl [GW412617] | 8%
COc1ccccc1CNC(=O)c1cc(C(=O)c2ccccc2C)c[nH]1 [GSK364507] | 2%
Cc1cccc(-c2nc(-c3ccc(S(C)(=O)=O)cc3)sc2-c2ccnc(NCCc3ccccc3)c2)c1 | 15%
CC(=O)Nc1nc2cnc(Nc3cc(NC(=O)c4cccc(CCC#N)c4)ccc3C)nc2s1 | 5%
Cc1cccc(-c2nc(C)cc(Nc3ccncc3)n2)n1 [GSK257997] | 0%
CS(=O)(=O)c1ccc(-c2nc3n(c2-c2ccncc2)CCC3)cc1 [SKF-105942] | 0%
Cl.c1ccc(-c2n[nH]cc2-c2ccnc(-c3ccc(CN4CCOCC4)cc3)c2)nc1 [GW776245] | 0%
Nc1ncnc2[nH]c(-c3ccccc3)nc12 [AH5015] | 26%
O=C(O)COc1ncnc2cc(-c3ccc4[nH]ncc4c3)sc12 | 0%
COc1cc2ncn(-c3cc(OCC4CCCO4)c(C(N)=O)s3)c2cc1OC (stereo not shown) [GSK204607] | 0%
Cc1ccc(NC(=O)Nc2cc(C(C)(C)C)nn2-c2ccccc2)cc1 [GSK1014915] | 26%
Cc1cccc(-c2nc(Nc3ccc4[nH]ncc4c3)c3ccccc3n2)n1 [GW857175] | 17%
CC(C)(C)c1ccc(C(=O)Nc2cn3cc(Cl)ccc3n2)cc1 | 0%
Cn1cncc1-c1ccc2ncnc(Nc3ccc(OCc4ccccc4)cc3)c2c1 [GW320571] | 0%
O=C(Nc1n[nH]c2nc(-c3nccs3)c(Br)cc12)C1CC1 [SB-742251] | 66%
CN1C(=O)C(Nc2ccc(Cl)c(C(=O)O)c2)=C(c2ccc(Cl)cc2)C1=O [SB-404290] | 22%

Structure (SMILES) | %Inh
Cc1cc(N2Cc3ccccc3C2)nc(Nc2ccc(S(=O)(=O)N3CCOCC3)cc2)n1.Cl [GSK1669917] | 0%
CN(C)CCN(C)C(=O)c1cc(-c2ccncc2)c(-c2ccc(Cl)c(O)c2)o1.Cl.Cl [SB-710397] | 35%
Cc1csc(-c2nc(Nc3ccncc3)c3ccccc3n2)n1 [GW869640] | 22%
Cc1ccc(NC(=O)Nc2cccc(Cl)c2)cc1-c1ccc(C(=O)Nc2ccncc2)cc1 [GSK1398468] | 6%
O=C(Nc1n[nH]c2cc(-c3cccc(F)c3F)ccc12)C1CC1 [SB-733894] | 34%
O=C(Nc1ccccc1)Nc1cccc(Oc2ccc3nccn3n2)c1 | 27%
Cl.O=C(Nc1cccc(-c2nn3ncccc3c2-c2ccnc(Nc3cccnc3)n2)c1)c1c(F)cccc1F [GSK312879] | 7%
O=C(Nc1n[nH]c2nc(-c3nccs3)c(Br)cc12)C1CCCC1 [SB-742609] | 24%
COc1cc(Nc2nccc(N3CCC(NC(=O)Nc4cc(C)ccc4C)C3)n2)cc(OC)c1OC (stereo not shown) [GSK1379762] | 20%
COc1cc2nccc(Nc3ccc(NC(=O)c4ccc(C)cc4)c(O)c3)c2cc1OC.Cl [GW440132] | 0%
O=C(Nc1ccc2c(c1)OCO2)NC1CCN(c2ccnc(Nc3ccc(F)cc3)n2)C1 (stereo not shown) [GSK1379724] | 57%
O=C1NC(=O)C(N2CCc3ccccc32)=C1c1ccccc1Cl [SB-373598] | 4%
Fc1cccc(COc2nnc(-c3ccc4c(c3)CCO4)o2)c1 | 48%
Cc1cccc(-c2nc(Nc3cccc(C(N)=O)c3)c3ccccc3n2)n1 [GW876019] | 0%
Cc1c(O)cccc1Nc1ccnc2ccc(C(F)(F)F)cc12.Cl [GW466413] | 31%
COc1ccc(Nc2nccc(-c3cccc(NC(=O)c4cc5cc(F)ccc5[nH]4)c3)n2)cc1 [GSK1229782] | 47%
Cc1cc(NCC(c2ccccc2)c2ccccc2)nc(NCc2ccc(C(F)(F)F)cc2)n1 [GW497681] | 7%

Tested on: TRPM6
Conditions: concentration: 1 μM, replicates: in singlicate; n = 1

Structure (SMILES) | %Inh
CS(=O)(=O)c1ccc(-c2c(-c3ncn[nH]3)sc(N3CCOCC3)c2C#N)cc1 | 0%
CCn1c(-c2cccnc2O)nc2cnccc21 [SB-736715] | 0%
Cc1cc(-c2ccc3c(c2)CC[C@@H](N[C@@H](C)c2ccccc2)C3)cnc1N.Cl [GW412617] | 16%
COc1ccccc1CNC(=O)c1cc(C(=O)c2ccccc2C)c[nH]1 [GSK364507] | 21%
Cc1cccc(-c2nc(-c3ccc(S(C)(=O)=O)cc3)sc2-c2ccnc(NCCc3ccccc3)c2)c1 | 0%
CC(=O)Nc1nc2cnc(Nc3cc(NC(=O)c4cccc(CCC#N)c4)ccc3C)nc2s1 | 3%
Cc1cccc(-c2nc(C)cc(Nc3ccncc3)n2)n1 [GSK257997] | 24%
CS(=O)(=O)c1ccc(-c2nc3n(c2-c2ccncc2)CCC3)cc1 [SKF-105942] | 0%
Cl.c1ccc(-c2n[nH]cc2-c2ccnc(-c3ccc(CN4CCOCC4)cc3)c2)nc1 [GW776245] | 0%
Nc1ncnc2[nH]c(-c3ccccc3)nc12 [AH5015] | 4%
O=C(O)COc1ncnc2cc(-c3ccc4[nH]ncc4c3)sc12 | 6%
COc1cc2ncn(-c3cc(OCC4CCCO4)c(C(N)=O)s3)c2cc1OC (stereo not shown) [GSK204607] | 0%
Cc1ccc(NC(=O)Nc2cc(C(C)(C)C)nn2-c2ccccc2)cc1 [GSK1014915] | 24%
Cc1cccc(-c2nc(Nc3ccc4[nH]ncc4c3)c3ccccc3n2)n1 [GW857175] | 19%
CC(C)(C)c1ccc(C(=O)Nc2cn3cc(Cl)ccc3n2)cc1 | 0%
Cn1cncc1-c1ccc2ncnc(Nc3ccc(OCc4ccccc4)cc3)c2c1 [GW320571] | 0%
O=C(Nc1n[nH]c2nc(-c3nccs3)c(Br)cc12)C1CC1 [SB-742251] | 0%
CN1C(=O)C(Nc2ccc(Cl)c(C(=O)O)c2)=C(c2ccc(Cl)cc2)C1=O [SB-404290] | 10%

Structure (SMILES) | %Inh
Cc1cc(N2Cc3ccccc3C2)nc(Nc2ccc(S(=O)(=O)N3CCOCC3)cc2)n1.Cl [GSK1669917] | 9%
CN(C)CCN(C)C(=O)c1cc(-c2ccncc2)c(-c2ccc(Cl)c(O)c2)o1.Cl.Cl [SB-710397] | 27%
Cc1csc(-c2nc(Nc3ccncc3)c3ccccc3n2)n1 [GW869640] | 44%
Cc1ccc(NC(=O)Nc2cccc(Cl)c2)cc1-c1ccc(C(=O)Nc2ccncc2)cc1 [GSK1398468] | 0%
O=C(Nc1n[nH]c2cc(-c3cccc(F)c3F)ccc12)C1CC1 [SB-733894] | 0%
O=C(Nc1ccccc1)Nc1cccc(Oc2ccc3nccn3n2)c1 | 0%
Cl.O=C(Nc1cccc(-c2nn3ncccc3c2-c2ccnc(Nc3cccnc3)n2)c1)c1c(F)cccc1F [GSK312879] | 28%
O=C(Nc1n[nH]c2nc(-c3nccs3)c(Br)cc12)C1CCCC1 [SB-742609] | 0%
COc1cc(Nc2nccc(N3CCC(NC(=O)Nc4cc(C)ccc4C)C3)n2)cc(OC)c1OC (stereo not shown) [GSK1379762] | 0%
COc1cc2nccc(Nc3ccc(NC(=O)c4ccc(C)cc4)c(O)c3)c2cc1OC.Cl [GW440132] | 5%
O=C(Nc1ccc2c(c1)OCO2)NC1CCN(c2ccnc(Nc3ccc(F)cc3)n2)C1 (stereo not shown) [GSK1379724] | 8%
O=C1NC(=O)C(N2CCc3ccccc32)=C1c1ccccc1Cl [SB-373598] | 11%
Fc1cccc(COc2nnc(-c3ccc4c(c3)CCO4)o2)c1 | 0%
Cc1cccc(-c2nc(Nc3cccc(C(N)=O)c3)c3ccccc3n2)n1 [GW876019] | 0%
Cc1c(O)cccc1Nc1ccnc2ccc(C(F)(F)F)cc12.Cl [GW466413] | 0%
COc1ccc(Nc2nccc(-c3cccc(NC(=O)c4cc5cc(F)ccc5[nH]4)c3)n2)cc1 [GSK1229782] | 33%
Cc1cc(NCC(c2ccccc2)c2ccccc2)nc(NCc2ccc(C(F)(F)F)cc2)n1 [GW497681] | 0%
